In PubChem BioAssay (EPA / NIEHS) one finds outcome and AC50 data, which are given here for eight compounds.

Active and inactive are the calls of the source. Rule for the calls: active = hit-call score of the fitted dose curve at least 0.9, where 1 is the maximum; inactive = score below 0.9.

The target of test [1] is Transcription factor E2F1 (Homo sapiens) (UniProt Q01094). Kind of test: ATG_E2F_CIS: Attagene CIS-FACTORIAL HepG2 Assay for human E2F Transcription Factor 1 (AID 2282935). The conditions noted are these: HepG2 Attagene cis-reporter, E2F reporter RNA transcripts; actives raise or lower the signal. The gist of the method: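 First, HepG2 cells were transfected with reporter transcription units. Next, they were dosed for 24 h. Then RNA was isolated, converted to cDNA, PCR-amplified, FAM-labeled, HpaI-digested and analyzed by capillary electrophoresis.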

Test [2] in a line: ATG_E_Box_CIS: Attagene CIS-FACTORIAL HepG2 Assay for human Enhancer Box (E-box) (AID 2282936). Particulars: HepG2 E-box cis-reporter transcription, actives raise or lower the signal. The gist of the method:
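Endogenous transcription factor activity was sensed in human HepG2 liver cells through transfected cis-promoter reporter units. After 24 h of dosing, total RNA was reverse-transcribed and reporter cDNA resolved by capillary electrophoresis.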

Test [3] can be described thus: ATG_M_61_CIS: Attagene CIS-FACTORIAL HepG2 Assay for M61 Transcription Factor (Internal Marker) (AID 2282937). The conditions noted are these: HepG2 Attagene CIS-FACTORIAL M61 internal marker reporter; actives raise or lower the signal. In a few lines: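 Endogenous transcription factor activity in HepG2 is read through transiently transfected cis-element reporter units. After 24 h dosing, RNA undergoes reverse transcription, PCR and primer extension with 6-FAM before capillary electrophoresis; DMSO-referenced bidirectional fit.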

Test [4] in a line: ATG_M_19_CIS: Attagene CIS-FACTORIAL HepG2 Assay for M19 Transcription Factor (Internal Marker) (AID 2282939). Particulars: HepG2 Attagene CIS-FACTORIAL M19 internal marker reporter; actives raise or lower the signal. In a few lines: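 Internal marker readout, fitted in both directions against DMSO, from HepG2 cells carrying transfected cis-element reporter constructs; RT-PCR and capillary electrophoresis of reporter mRNA after 24 h exposure.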

Test [5] is described as follows: ATG_ERE_CIS: Attagene CIS-FACTORIAL HepG2 Assay for Estrogen Response Element (ERE) (AID 2282940). Particulars: HepG2 ERE cis-reporter, Attagene RNA transcript; actives raise or lower the signal. In a few lines: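 After 24 h compound treatment, RNA from transfected HepG2 cells was reverse-transcribed, reporter cDNA PCR-amplified, FAM-labelled, HpaI-cut and resolved by capillary electrophoresis. ERE-driven cis reporter transcripts reflect endogenous factors; gain or loss scored against DMSO.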

Test [6] in a line: ATG_Ets_CIS: Attagene CIS-FACTORIAL HepG2 Assay for human Erythroblast Transformation Specific (ETS) (AID 2282941). The conditions noted are these: HepG2 ETS cis-reporter transcription, actives raise or lower the signal. In a few lines:
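Multiplexed reporter transcript profiling: HepG2, 24 h treatment, total RNA to cDNA, PCR, 6-FAM labelling, HpaI cut, capillary electrophoresis. Gain- or loss-of-signal fitted against DMSO.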

In test [7] the target is Hepatocyte nuclear factor 3-beta (Homo sapiens) (UniProt Q9Y261). In words: ATG_FoxA2_CIS: Attagene CIS-FACTORIAL HepG2 Assay for human Forkhead box A2 (FOXA2) (AID 2282942). The conditions noted are these: HepG2 cis-reporter transcription factor activity, 24 h; actives raise or lower the signal. In a few lines: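 Reporter transcript induction is measured by fluorescence after capillary electrophoresis of RT-PCR products from HepG2 cells exposed 24 h. Cis-regulated reporter units report endogenous factor activity; curves fitted both directions against DMSO.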

Test [8] is described as follows: ATG_FoxO_CIS: Attagene CIS-FACTORIAL HepG2 Assay for human Forkhead box O (FoxO) (AID 2282943). The conditions noted are these: HepG2 Attagene cis-reporter, FoxO element, mRNA; actives raise or lower the signal. The gist of the method:
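Values reflect reporter mRNA induction or loss in HepG2 cells 24 h post-dosing, fitted bidirectionally with DMSO as negative control and baseline. Detection used RT-PCR and fluorescence capillary electrophoresis.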

Test [9] can be described thus: ATG_GATA_CIS: Attagene CIS-FACTORIAL HepG2 Assay for human GATA Binding Protein (AID 2282944). The conditions noted are these: HepG2 GATA cis-element reporter, Attagene multiplex mRNA; actives raise or lower the signal. In a few lines: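 Reporter transcripts from a GATA cis-regulated unit, among multiplexed reporters in transfected HepG2 cells, were measured by RT-PCR with capillary electrophoresis after 24 h dosing. Induction or loss scored relative to DMSO.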

Test [10] in a line: ATG_GLI_CIS: Attagene CIS-FACTORIAL HepG2 Assay for human Zinc Finger Protein GLI1 (AID 2282945). Particulars: HepG2, Attagene cis-factorial reporter mRNA, GLI element; actives raise or lower the signal. In a few lines:
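HepG2 cells transiently transfected with cis-promoter multiplexed reporter units report endogenous transcription factor activity. After 24 h chemical exposure, reporter mRNA was quantified by RT-PCR, 6-FAM labelling, HpaI digestion and capillary electrophoresis, with bidirectional fitting against DMSO.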

The nature of test [11]: ATG_GRE_CIS: Attagene CIS-FACTORIAL HepG2 Assay for human Glucocorticoid Response Elements (GRE) (AID 2282947). Particulars: HepG2 GRE cis-reporter, Attagene multiplex mRNA; actives raise or lower the signal. The gist of the method:
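Cells (HepG2) bearing transfected cis-promoter reporter transcription units were treated with chemical for 24 hours. Reporter mRNA was measured via RT-PCR with capillary electrophoresis, and activity was fitted in both directions relative to DMSO.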

A short description of test [12]: ATG_ISRE_CIS: Attagene CIS-FACTORIAL HepG2 Assay for human Interferon Regulatory Factor 1 (IRF1) binding to an Interferon-Stimulated Response Element (ISRE) (AID 2282948). Particulars: HepG2 ISRE cis-reporter (Attagene), mRNA transcription readout; actives raise or lower the signal. The gist of the method:
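Signal reflects induction or loss of ISRE-linked reporter mRNA in transiently transfected HepG2 cells after a 24 h treatment, detected by fluorescent RT-PCR fragments on capillary electrophoresis and normalised to DMSO.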

The nature of test [13]: ATG_M_32_CIS: Attagene CIS-FACTORIAL HepG2 Assay for M32 Transcription Factor (Internal Marker) (AID 2282949).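 Note: background control marker of the multiplexed CIS panel rather than a real target.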 Particulars: HepG2 Attagene cis-factorial M32 reporter, mRNA; actives raise or lower the signal. In a few lines:
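HepG2 human liver cells transiently transfected with cis-promoter-driven multiple reporter transcription units, dosed 24 h. Reporter mRNA quantified by RT-PCR, FAM-labelled primer extension, HpaI digest and capillary electrophoresis; bidirectional fit versus DMSO baseline.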

Test [14] can be described thus: ATG_M_06_CIS: Attagene CIS-FACTORIAL HepG2 Assay for M06 Transcription Factor (Internal Marker) (AID 2282950). The conditions noted are these: HepG2 Attagene CIS-FACTORIAL M06 internal marker reporter; actives raise or lower the signal. The gist of the method: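 Serves as a background control readout. Transfected HepG2 exposed to compounds for 24 h, then reporter transcripts quantified by fluorescent RT-PCR and capillary electrophoresis. Both directions fitted against DMSO baseline.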

For test [15], the target named is Hypoxia-inducible factor 1-alpha (Homo sapiens) (UniProt Q16665). In words: ATG_HIF1a_CIS: Attagene CIS-FACTORIAL HepG2 Assay for human Hypoxia Inducible Factor 1 (HIF1A) (AID 2282951). The conditions noted are these: HepG2 Attagene cis-factorial HIF1a reporter transcription; actives raise or lower the signal. In a few lines:
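Fluorescence intensity of capillary-separated, 6-FAM-labelled reporter amplicons gives mRNA induction in HepG2 cells carrying transfected cis-promoter reporter units; cells exposed 24 h, responses fitted up or down from DMSO.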

Test [16] concerns the target Hepatocyte nuclear factor 6 (Homo sapiens) (UniProt Q9UBC0). In words: ATG_HNF6_CIS: Attagene CIS-FACTORIAL HepG2 Assay for human Hepatocyte Nuclear Factor 6 (HNF6) (AID 2282952). Particulars: HepG2 Attagene cis-factorial HNF6 reporter transcription; actives raise or lower the signal. In a few lines: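 Endogenous factor activity read in transiently transfected HepG2 via promoter-regulated reporter transcripts. RNA harvested 24 h post-dosing, reverse-transcribed, PCR-amplified, FAM-labelled, HpaI-digested and resolved by capillary electrophoresis; fitted in both directions against DMSO.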

The target of test [17] is Heat shock factor protein 1 (Homo sapiens) (UniProt Q00613). In words: ATG_HSE_CIS: Attagene CIS-FACTORIAL HepG2 Assay for human Heat Shock Transcription Factor 1 (HSE) (AID 2282953). Particulars: HepG2 HSE cis-reporter, Attagene RNA transcription; actives raise or lower the signal. In a few lines: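 Endogenous transcription factor activity in transiently transfected HepG2, read as reporter mRNA by RT-PCR with fluorescent capillary electrophoresis after 24 h. Gain or loss of signal fitted versus DMSO baseline.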

Test [18] in a line: ATG_MRE_CIS: Attagene CIS-FACTORIAL HepG2 Assay for human Metal Responsive Element (MRE) (AID 2282954). Particulars: HepG2 MRE cis-reporter transcription, Attagene multiplex; actives raise or lower the signal. The gist of the method:
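Cells were transfected with cis-promoter reporter transcription units, then dosed for 24 h. RNA was reverse-transcribed, amplified, fluorescently labelled and resolved by capillary electrophoresis, and activity was fitted in both directions relative to DMSO.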

For test [19], the target named is Bile acid receptor (Homo sapiens) (UniProt Q96RI1). In words: ATG_IR1_CIS: Attagene CIS-FACTORIAL HepG2 Assay for human Nuclear Receptor Subfamily 1 Group H Member 4 (NR1H4), IR1 submotif (AID 2282946). The conditions noted are these: IR1 reporter transcription, actives raise or lower the signal. In a few lines:
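Readout: reporter transcript levels by RT-PCR with fluorescent capillary electrophoresis, from HepG2 cells transiently transfected with multiplexed cis-regulated reporters and dosed 24 h. Gain- or loss-of-signal fitted versus DMSO negative control.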

Sequence of Hepatocyte nuclear factor 6 (Homo sapiens) (Q9UBC0 whole entry, looked up): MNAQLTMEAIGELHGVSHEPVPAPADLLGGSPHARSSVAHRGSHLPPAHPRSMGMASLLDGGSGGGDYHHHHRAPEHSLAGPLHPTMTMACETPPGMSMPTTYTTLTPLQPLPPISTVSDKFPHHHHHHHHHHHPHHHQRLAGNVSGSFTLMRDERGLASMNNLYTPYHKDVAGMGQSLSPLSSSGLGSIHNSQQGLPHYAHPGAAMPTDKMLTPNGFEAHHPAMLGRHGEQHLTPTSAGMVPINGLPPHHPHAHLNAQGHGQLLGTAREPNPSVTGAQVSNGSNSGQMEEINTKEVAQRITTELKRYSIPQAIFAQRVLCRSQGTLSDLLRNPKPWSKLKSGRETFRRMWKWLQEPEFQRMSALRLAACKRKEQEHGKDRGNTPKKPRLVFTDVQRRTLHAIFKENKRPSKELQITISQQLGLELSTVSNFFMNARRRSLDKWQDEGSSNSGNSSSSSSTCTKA
Sequence of Hypoxia-inducible factor 1-alpha (Homo sapiens) (Q16665 whole entry, looked up): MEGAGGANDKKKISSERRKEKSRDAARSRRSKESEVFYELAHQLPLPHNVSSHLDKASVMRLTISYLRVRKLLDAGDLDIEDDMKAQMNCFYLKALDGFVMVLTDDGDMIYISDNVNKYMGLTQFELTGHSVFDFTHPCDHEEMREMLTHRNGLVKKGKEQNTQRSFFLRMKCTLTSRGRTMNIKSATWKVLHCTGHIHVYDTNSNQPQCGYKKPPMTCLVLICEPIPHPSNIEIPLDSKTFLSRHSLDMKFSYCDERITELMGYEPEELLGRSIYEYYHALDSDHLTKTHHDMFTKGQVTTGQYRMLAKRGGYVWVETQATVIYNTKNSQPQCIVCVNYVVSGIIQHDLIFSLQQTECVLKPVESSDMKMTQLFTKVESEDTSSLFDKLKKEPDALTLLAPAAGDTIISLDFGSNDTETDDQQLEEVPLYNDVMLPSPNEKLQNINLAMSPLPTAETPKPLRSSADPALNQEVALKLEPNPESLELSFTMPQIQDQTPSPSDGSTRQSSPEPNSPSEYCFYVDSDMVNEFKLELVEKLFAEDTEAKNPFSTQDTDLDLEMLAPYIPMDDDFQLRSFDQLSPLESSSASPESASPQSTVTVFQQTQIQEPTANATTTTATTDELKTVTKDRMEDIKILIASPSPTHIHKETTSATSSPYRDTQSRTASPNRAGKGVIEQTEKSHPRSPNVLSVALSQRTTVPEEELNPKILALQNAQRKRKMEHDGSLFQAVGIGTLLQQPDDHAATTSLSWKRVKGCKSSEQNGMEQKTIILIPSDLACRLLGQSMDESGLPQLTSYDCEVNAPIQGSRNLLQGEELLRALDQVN
Sequence of Transcription factor E2F1 (Homo sapiens) (Q01094 whole entry, looked up): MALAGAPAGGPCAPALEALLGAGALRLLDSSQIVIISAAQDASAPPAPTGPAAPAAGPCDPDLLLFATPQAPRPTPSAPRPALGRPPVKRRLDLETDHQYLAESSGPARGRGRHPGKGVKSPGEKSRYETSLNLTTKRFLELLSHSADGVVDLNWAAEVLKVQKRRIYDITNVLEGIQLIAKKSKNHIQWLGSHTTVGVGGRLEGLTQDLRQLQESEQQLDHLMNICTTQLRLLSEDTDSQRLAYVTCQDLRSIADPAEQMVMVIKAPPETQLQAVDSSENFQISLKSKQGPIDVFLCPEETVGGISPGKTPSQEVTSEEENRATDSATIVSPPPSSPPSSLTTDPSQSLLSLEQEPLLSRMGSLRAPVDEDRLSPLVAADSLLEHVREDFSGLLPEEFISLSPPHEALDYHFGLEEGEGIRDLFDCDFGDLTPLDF
Sequence of Hepatocyte nuclear factor 3-beta (Homo sapiens) (Q9Y261 whole entry, looked up): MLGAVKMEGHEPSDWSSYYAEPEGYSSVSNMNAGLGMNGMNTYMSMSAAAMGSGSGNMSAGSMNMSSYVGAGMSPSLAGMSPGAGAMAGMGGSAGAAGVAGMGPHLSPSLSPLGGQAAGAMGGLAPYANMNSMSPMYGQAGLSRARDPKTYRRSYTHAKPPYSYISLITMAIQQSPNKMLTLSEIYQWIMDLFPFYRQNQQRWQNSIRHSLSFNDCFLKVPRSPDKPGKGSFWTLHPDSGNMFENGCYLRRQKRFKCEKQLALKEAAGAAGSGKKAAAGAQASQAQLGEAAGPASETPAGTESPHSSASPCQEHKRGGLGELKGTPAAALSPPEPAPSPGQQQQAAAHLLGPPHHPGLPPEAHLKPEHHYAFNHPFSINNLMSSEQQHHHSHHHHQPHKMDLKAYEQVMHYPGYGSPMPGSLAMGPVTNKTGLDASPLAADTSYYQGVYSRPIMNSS
Sequence of Heat shock factor protein 1 (Homo sapiens) (Q00613 whole entry, looked up): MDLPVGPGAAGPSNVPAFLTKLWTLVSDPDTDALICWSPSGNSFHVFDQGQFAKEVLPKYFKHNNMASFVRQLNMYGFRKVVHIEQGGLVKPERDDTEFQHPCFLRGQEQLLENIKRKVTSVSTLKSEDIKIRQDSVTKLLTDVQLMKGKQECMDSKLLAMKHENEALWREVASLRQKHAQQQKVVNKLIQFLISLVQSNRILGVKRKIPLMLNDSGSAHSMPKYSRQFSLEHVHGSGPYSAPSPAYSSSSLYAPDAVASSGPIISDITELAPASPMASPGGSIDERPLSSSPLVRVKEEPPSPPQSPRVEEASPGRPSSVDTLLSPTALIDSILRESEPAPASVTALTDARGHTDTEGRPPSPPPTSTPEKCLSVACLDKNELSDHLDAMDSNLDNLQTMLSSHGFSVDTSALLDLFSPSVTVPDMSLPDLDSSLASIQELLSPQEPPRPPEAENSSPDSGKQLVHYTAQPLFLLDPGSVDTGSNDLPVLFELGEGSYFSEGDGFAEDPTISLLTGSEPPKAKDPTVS
Sequence of Bile acid receptor (Homo sapiens) (Q96RI1 whole entry, looked up): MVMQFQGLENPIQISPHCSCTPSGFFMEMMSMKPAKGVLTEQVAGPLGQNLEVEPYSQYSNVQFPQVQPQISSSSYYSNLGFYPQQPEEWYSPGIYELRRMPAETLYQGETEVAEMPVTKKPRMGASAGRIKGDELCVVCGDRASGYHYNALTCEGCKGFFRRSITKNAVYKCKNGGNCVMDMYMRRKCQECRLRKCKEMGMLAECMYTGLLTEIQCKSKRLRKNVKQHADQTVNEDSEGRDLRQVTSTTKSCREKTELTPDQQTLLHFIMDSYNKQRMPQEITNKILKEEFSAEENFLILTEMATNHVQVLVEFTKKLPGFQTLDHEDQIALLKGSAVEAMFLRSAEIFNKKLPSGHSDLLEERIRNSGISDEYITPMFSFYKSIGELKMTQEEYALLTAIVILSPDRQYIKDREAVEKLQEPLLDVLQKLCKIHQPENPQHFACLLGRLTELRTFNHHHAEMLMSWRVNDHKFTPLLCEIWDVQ

As to `CCCC(=NOCC)C1=C(O)CC(CC(C)SCC)CC1=O` (configuration not stated), the compound was called inactive in test [1], in test [2], in test [3], in test [4], in test [5] and in test [6]. Further, the result in [7], in test [8], in test [9], in test [10], in test [11] and in [12] was inactive. Moreover, the compound was classed as inactive in test [13], in [14], in test [15], in test [16], in test [17] and in test [18].

Turning to `N#Cc1c(Cl)cccc1Cl`, the compound was classed as inactive in [1], in test [2], in test [3], in test [4], in test [5] and in [6]. The result in [7], in test [8], in test [9], in test [10], in test [11] and in test [12] was inactive. In addition, the compound was called inactive in [13], in test [14], in test [15], in [16], in test [17] and in test [18].

Take `CNC(=O)N(C)c1nnc(C(C)(C)C)s1`: the outcome in test [1], in test [2], in test [3], in test [4], in [5] and in [6] was inactive. The compound was called inactive in test [7], in test [8], in test [9], in test [10], in test [12] and in [13]. In addition, the result in [14], in [16], in [17] and in test [18] was inactive.

In the case of `O=C(O)c1c(Cl)ccc2cc(Cl)cnc12`, the call in [1], in test [2], in [3], in test [4], in [5] and in test [6] was inactive. The result in test [7], in test [8], in test [9], in test [10], in [19] and in test [11] was inactive. The compound was called inactive in test [12], in test [13], in test [14], in test [15], in test [16] and in [17]. Moreover, the compound was classed as inactive in [18].

In general, AC50 refers to the concentration giving half of the maximal activity seen. In the case of `CCOP(=S)(OCC)Oc1nc(Cl)n(C(C)C)n1`, the compound was called inactive in test [1], in test [2], in [3], in [4], in test [6] and in test [7]. Also, the call in [8], in [9], in [10], in test [11], in test [12] and in test [13] was inactive. Besides, the outcome in test [14], in test [15], in test [16], in test [17] and in test [18] was inactive. For the same compound, the AC50 in test [5] was 50 µM (active).

Take `CC(C)NC(=O)N1CC(=O)N(c2cc(Cl)cc(Cl)c2)C1=O`: the compound was called inactive in test [1], in test [2], in [3], in test [4], in [6] and in [7]. In addition, the outcome in test [8], in test [9], in test [10], in test [12], in [13] and in test [14] was inactive. The call in test [15], in test [16] and in test [18] was inactive. The AC50 in test [5] was 20.6 µM (active).

Take `COC(=O)NC(=S)Nc1ccccc1NC(=S)NC(=O)OC`: the compound was classed as inactive in test [1], in [2], in [3], in test [4], in test [5] and in [6]. Also, the compound was called inactive in [7], in [8], in test [9], in test [10], in test [19] and in test [11]. Moreover, the compound was classed as inactive in test [12], in test [13], in [14], in test [15], in [16] and in test [17]. The compound was called inactive in test [18].

As for `Nc1c(Cl)c(Cl)nc(C(=O)O)c1Cl`, the call in test [1], in [2], in test [3], in [4], in test [5] and in [6] was inactive. The compound was called inactive in test [7], in [8], in test [9], in test [10], in [11] and in test [12]. In addition, the compound was called inactive in test [13], in [14], in test [15], in [16], in test [17] and in test [18].
